PKM2 activator: activators of human pyruvate kinase M2; hit rate 0.34% among 260,000; purified PKM2, Kinase-Glo ATP luminescence, activation; response scale: 0% is enzyme alone, no compound; Potency, µM (titrated, usually from 57.5 µM), hits mostly activators; P14618; note: nearly all actives have a fitted effect of over 55% in size
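Kinase-Glo luminescence reports ATP generated from ADP (0.1 mM) and PEP (0.5 mM) by purified hPK-M2 after 1 h at room temperature, pH 7.2 imidazole buffer; intermediate enzyme activity allows detecting inhibitors and activators.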
Six1-Eya2 blk: blocks human Six1 binding to Eya2. Q15475+O00167. AlphaScreen GST-Six1/His-Eya2 binding, biochemical; active compounds read low. activity change, % (no concentration beside the values). hit rate 0.56% among 360,000. AID 651725; in the data active = activity change below about -65%; inconclusive = mostly about -30% to -63%
Target sequence (O00167 whole entry, looked up): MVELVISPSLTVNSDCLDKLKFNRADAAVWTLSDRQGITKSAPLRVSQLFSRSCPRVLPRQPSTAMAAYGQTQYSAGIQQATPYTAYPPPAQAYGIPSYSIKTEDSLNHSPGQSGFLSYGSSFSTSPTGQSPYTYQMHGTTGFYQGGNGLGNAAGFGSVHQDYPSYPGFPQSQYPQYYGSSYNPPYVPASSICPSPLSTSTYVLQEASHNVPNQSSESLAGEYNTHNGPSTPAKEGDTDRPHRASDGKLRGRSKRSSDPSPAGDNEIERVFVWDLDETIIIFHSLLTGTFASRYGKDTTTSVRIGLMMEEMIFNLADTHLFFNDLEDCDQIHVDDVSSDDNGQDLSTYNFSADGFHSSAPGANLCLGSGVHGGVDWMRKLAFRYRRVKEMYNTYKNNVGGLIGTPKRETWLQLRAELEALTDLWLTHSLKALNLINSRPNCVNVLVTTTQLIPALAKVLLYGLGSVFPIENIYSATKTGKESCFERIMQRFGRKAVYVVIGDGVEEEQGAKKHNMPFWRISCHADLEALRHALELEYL
Target sequence (Q15475 whole entry, looked up): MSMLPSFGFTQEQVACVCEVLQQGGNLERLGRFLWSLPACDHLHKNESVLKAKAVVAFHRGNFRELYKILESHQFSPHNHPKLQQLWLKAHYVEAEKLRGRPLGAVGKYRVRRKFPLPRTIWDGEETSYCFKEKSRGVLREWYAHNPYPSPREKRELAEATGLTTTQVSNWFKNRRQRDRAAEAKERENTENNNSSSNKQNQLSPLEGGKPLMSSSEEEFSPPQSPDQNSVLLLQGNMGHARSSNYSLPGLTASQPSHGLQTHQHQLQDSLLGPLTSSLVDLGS
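AlphaScreen luminescence read after one hour at 37 °C in darkness. Pin-transferred compounds met GST-Six1 and His-Eya2 protein (5X stock 250 nM/500 nM) plus glutathione donor and Ni-chelate acceptor beads (5X, 50 ug/mL).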
CtBP-E1A blk: blocks the CtBP interaction with E1A; AlphaScreen GST-E1A/His-CtBP binding, 1536-well; active compounds read low; activity change, % (no concentration beside the values); hit rate 0.49% among 340,000; AID 651724; in the data active = activity change below about -65%; inconclusive = mostly about -30% to -63%
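AlphaScreen with 125 nM GST-E1A and 125 nM His-CtBP (5X stocks) in Tris pH 8.0, 300 mM NaCl, BSA, Tween 20, TCEP. Compounds preincubated 2 h at 37 deg C, then glutathione donor/nickel acceptor beads added for 1 h at 37 deg C in dark.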
Gal4-VP16 FLuc: counter-screen for ROR gamma inhibitors: Gal4-VP16 reporter. Drosophila S2 Gal4-VP16 UAS-luciferase, luminescence, 20 h. Potency, µM (top dose mostly 53.6 µM), actives largely listed as inhibitors. hit rate 3.5% among 310,000;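 note: Gal4-VP16 expression switched on by copper sulfate through the metallothionein promoter; nearly all actives have a fitted effect of over 50% in size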
RORgamma inh: inhibitors of mouse ROR gamma transcriptional activity; Drosophila S2 Gal4-RORgamma UAS-luciferase reporter, 20 h; hit rate 5.4% among 310,000; Potency, µM (titrated, usually from 53.6 µM), hits mostly inhibitors; AID 2551; P51450; note: nearly all actives have a fitted effect of over 60% in size
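Using a luciferase readout, inhibitors were identified by reduced reporter activity in Drosophila cells coexpressing a copper-inducible Gal4–ROR gamma fusion and UAS-driven Photinus luciferase, incubated 20 hr after 700 uM copper sulfate.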
Numbers stand for hits; 0 = inactive; ? = inconclusive; - = not tested or not shown; [ ] = another dose, or the depositor's remark. An excerpt weighted towards active compounds, which were near 5.6% of everything screened. Unless noted, calls come from the whole dose curve; as a rule, active = well fitted curve in the direction sought with a large enough effect; inconclusive = small, poorly fitted or top-dose-only effect, or another doubt; inactive = no such curve, though single readings can be large; an effect the other way counts as inactive or inconclusive.

SMILES	PKM2 activator	Six1-Eya2 blk	CtBP-E1A blk	Gal4-VP16 FLuc	RORgamma inh
CCNC(=O)n1cc(-n2cncn2)c(-c2ccc(Cl)cc2)n1	0	0	0	0	0
O=C(O)c1cccc2c1C(=O)c1cc([N+](=O)[O-])ccc1-2	-	0	0	-	-
O=C(/C=C/c1ccc(Cl)cc1)NC(=S)Nc1ccc(CN2CCOCC2)cc1	0	0	0	6.31µM	3.98µM
Cc1nc(NCc2ccccc2)c2nc(-c3ccccc3)n(C(C)CN(C)C)c2n1 (stereo not drawn)	0	-	-	0	11µM
COc1ccc(N2CCC(CNC(=S)Nc3ccc(C)cc3C)C2)cc1 (stereo not drawn)	0	?	0	?	0.63µM
CCN(CC)CC(C)CNC(=O)CC(C(=O)N1CCc2ccccc21)n1ccnc1 (stereo not drawn)	0	0	0	0	11µM
CCN(CC)C(=O)COc1ccc(/C(C)=N/Nc2ncc(Cl)cc2Cl)cc1	0	0	0	?	6.3µM
COc1ccc2c(/C=N/Nc3ccc(C(=O)O)cc3)c[nH]c2c1	-	0	0	5.01µM	?
CCOC(=O)c1c(CSC(=N)N)n(C)c2cc(Br)c(OC(C)=O)cc12	16µM	0	0	0	0
Cc1c(OCC(=O)NCCN2CCOCC2)ccc2c1oc(=O)c1ccccc12	-	0	0	0	0
Brc1ccc(NC2=Nc3ccccc3CC2)cc1	0	0	0	?	?
CC(=O)/C(=N\Nc1cccc(Cl)c1)Sc1nnc(-c2ccccc2)n1-c1ccccc1	0	0	0	11µM	10µM
C=C(C)CNC(=S)Nc1nc2c(cc1C(=O)OCC)CCCC2	0	0	0	10µM	5.01µM
NC(c1csc(Nc2cc(Oc3ccccc3)ncn2)n1)C1CCCCC1 (stereo not drawn)	-	0	0	-	-
COc1ccc(N(CC(=O)Nc2ccccc2C)S(=O)(=O)c2c(C)[nH]c(=O)[nH]c2=O)cc1	0	0	0	0	0
O=C(Nc1ccc(OC(F)(F)F)cc1)Nc1cccc([N+](=O)[O-])c1	0	0	0	6.3µM	?
O=C(Cn1ncc2c([nH]c3ccccc32)c1=O)NCC1CCN(Cc2ccccc2F)CC1	-	0	0	0	0
CCOc1ccc(NC(=O)N2CCC(c3nc4ccccc4[nH]3)CC2)cc1	0	0	0	0	0
CCN(CC)C(=S)SC1CCCCN(C(=O)c2ccc(F)cc2)C1=O (stereo not drawn)	0	0	0	0	0
O=C(CCCN1C(=O)/C(=C\c2cccs2)SC1=S)Nc1cc([N+](=O)[O-])ccc1O	0	0	0	20µM	?
CCOC(=S)NC(=O)c1sc2ccccc2c1Cl	0	0	0	5.62µM	1.26µM
CC(NC(=O)CCC(=O)NCc1ccc(F)cc1)c1ccccc1 (stereo not drawn)	0[11.5 µM]	0	0	0	0
CCC(=O)Nc1ccc(SC#N)cc1C	0	0	0	?	12.6µM
COc1ccc(C(=O)CCS(=O)(=O)c2ccc(C)cc2)cc1	0	0	0	10µM	5.6µM
Cc1onc(-c2ccccc2Cl)c1C(=O)Nc1ccccc1O	0	0	0	0	0
SMILES	PKM2 activator	Six1-Eya2 blk	CtBP-E1A blk	Gal4-VP16 FLuc	RORgamma inh
C=C(C)CNC(=S)N/N=C/C1=CCC2CC1C2(C)C (stereo not drawn)	0	0	0	1.6µM	0.79µM
CN(CC(=O)Nc1cccc(F)c1)C(=O)c1ccc(COc2ccccc2)cc1	-	-70	0	-	-
CC(C)(C)C(=O)NC(=S)NNC(=O)c1sc2ccccc2c1Cl	0	0	0	0.56µM	0.63µM
Clc1ccc2nc(-c3ccc4c(c3)OCO4)cn2c1	0	0	0	8.91µM	5.01µM
NC(=O)C1CCN(C(=O)C2CCC(=O)N(CC3CCCCC3)C2)CC1 (stereo not drawn)	-	0	0	0	0
O=C(Cc1c[nH]c2ccccc12)NCc1ccncc1	0	0	0	0	0
Oc1ccc(Br)cc1/C=N/NC(=S)NCCc1ccccc1	0	0	0	15.8µM	15.8µM
Cc1ccc2cc(CCNS(=O)(=O)c3ccc(F)cc3)c(=O)[nH]c2c1C	0	0	0	?	0
O=C1OCC/C1=C\NCCCN/C=C1\CCOC1=O	-	0	0	-	-
CCN(C(=O)CSc1nc2n[nH]c(C)c2c(=N)n1-c1ccc(Cl)c(C)c1)c1cccc(C)c1	-	0	-	?	13µM
Nc1nc(Nc2ccccc2)sc1C(=O)c1ccccc1	0	?	0	?	0
CCC(C)C1NC(=S)N(Cc2ccccc2)C1=O (stereo not drawn)	0	0	0	?	10µM
COc1ccc(C2(c3ccc(OC(C)=O)cc3OC(C)=O)CC(c3ccccc3)NC(=S)N2)cc1 (stereo not drawn)	0	?	0	0	0
CCOc1ccccc1Nc1nc(-c2sc(C)nc2C)cs1	0	0	0	?	8.91µM
COc1ccc(NC(=O)NNS(=O)(=O)c2ccc(OC)c(OC)c2)c(OC)c1	0	0	0	0	0
COc1ccc(C(=O)N/C(=C\c2ccc(SC)cc2)C(=O)NCCCn2ccnc2)cc1OC	-	0	0	-	-
CO/N=C/c1cccn1-c1nccc(N(C)C)c1C#N	0	0	0	0	0
CC(=O)n1cc(N(C(=O)CCl)c2ccccc2)c2ccccc21	0	0	0	?	?
CN(C)c1ccc(-c2nc3ccccc3n2C)cc1	0	0	0	?	4µM
S=c1[nH]c2ccccc2n2c(=S)[nH]nc12	-	?	0	0	0
C=C[C@@H]1c2ccccc2N(S(=O)(=O)c2ccc(C)cc2)[C@H](c2ccc(C(=O)OC)cc2)C1(C#N)C#N	-	0	0	-	-
CN(C)c1ccc(P(=O)(OCc2ccccc2)C(O)c2ccccc2)cc1 (stereo not drawn)	0	0	0	0	0
O=C(COc1ccccc1[N+](=O)[O-])N/N=C/C=C/c1ccco1	?	0	0	?	?
Cc1c(NC(=S)NNC(=O)CCC(=O)O)c(=O)n(-c2ccccc2)n1C	0	0	0	0	0
O=C(Nc1ncc(Cc2ccccc2)s1)C1CCCO1 (stereo not drawn)	0	0	0	?	?
SMILES	PKM2 activator	Six1-Eya2 blk	CtBP-E1A blk	Gal4-VP16 FLuc	RORgamma inh
CCOC(=O)c1c(-c2ccccc2)csc1NC(=O)CCN1C(=O)c2ccccc2C1=O	0	0	0	0	0
COc1ccc(/C=N/NC(=O)c2[nH]c3ccc(Cl)cc3c2-c2ccccc2)c(C(=O)O)c1OC	-	-71.6	?	0	0
CC1=CSC2=NC(=O)/C(=C\c3cccn3-c3ccccc3)C(=N)N12	0	0	0	0	0
C=C(C)C1Cc2c(C)nn(-c3cccc4ccccc34)c2C1 (stereo not drawn)	0	0	0	?	14µM
O=C1CN(/N=C\c2ccc([N+](=O)[O-])o2)C(=O)N1	-	-	-	0	0
CCn1cc(Cl)c(C(=O)Nc2nc3ccccc3n2CCN2CCCCC2)n1	0	0	0	8.9µM	10µM
Cc1cc(C)c(S(=O)(=O)N2CCCC(C(=O)NCc3ccncc3)C2)c(C)c1 (stereo not drawn)	0	0	0	0	0
CC(c1ccncc1)C(C)c1ccncc1 (stereo not drawn)	-	0	0	-	-
COc1nc2cc(C)ccc2cc1-c1noc(-c2cccnc2)n1	0	-	-	0	0
COc1ccc(-c2nc3ccccc3s2)cc1O	0	0	0	8.9µM	10µM
Cc1ccc(S(=O)(=O)NCCC(=O)Nc2ccc(Cl)c(Cl)c2)cc1C	0	0	-	11.2µM	?
